6 compounds from PubChem BioAssay (EPA / NIEHS) can be followed below.

A short description of test [1]: ATG_M_06_XSP2: Attagene TRANS-FACTORIAL Multi-Species (XSP2) HepG2 Assay for M06 Transcription Factor (Internal Marker) (AID 2283811).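 Also: hits are increases in signal above the DMSO baseline.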 The procedure, abridged: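 HepG2 cells transiently transfected with GAL4-UAS multi-reporter constructs, dosed 24 h with 3 nM 6-alpha-fluorotestosterone plus 1.5 nM norgestrel present to stimulate androgen receptor. Reporter mRNA quantified by RT-PCR, 6-FAM labelling, HpaI digestion and capillary electrophoresis; gain-of-signal fitted versus DMSO baseline.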

Test [2] has as its target Estrogen receptor beta (Homo sapiens) (UniProt Q92731). Description: ATG_hERb_XSP2: Attagene TRANS-FACTORIAL Multi-Species (XSP2) HepG2 Assay for human Estrogen Receptor (ERb) (AID 2283813).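 Also: actives raise reporter mRNA above DMSO so AC50 reflects agonist induction.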 The procedure, abridged: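 HepG2 cells transiently transfected with GAL4-UAS reporter units and chimeric human ERb-Gal4, 24 h exposure. Reporter mRNA quantified by RT-PCR with FAM labelling, HpaI digestion and capillary electrophoresis; gain of signal versus DMSO.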

In test [3] the target is zebrafish Estrogen Receptor (ER1), esr1 (gene 259252) (UniProt P57717). Description: ATG_zfER1_XSP2: Attagene TRANS-FACTORIAL Multi-Species (XSP2) HepG2 Assay for zebrafish Estrogen Receptor (ER1) (AID 2283816). Summed up:
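HepG2 cells transiently transfected with a GAL4-UAS reporter and a chimeric zebrafish ER1-Gal4 construct, dosed 24 h. Reporter mRNA quantified by RT-PCR, labelling, HpaI digestion and capillary electrophoresis, relative to DMSO.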

Test [4] concerns the target chicken Estrogen Receptor (ERa), ESR1 (gene 396099) (UniProt P06212). Description: ATG_chERa_XSP2: Attagene TRANS-FACTORIAL Multi-Species (XSP2) HepG2 Assay for chicken Estrogen Receptor (ERa) (AID 2283817).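 Also: actives raise reporter signal above DMSO so AC50 reflects ER activation.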 The procedure, abridged:
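HepG2 cells transiently transfected with multiplexed GAL4-UAS reporter units expressing chimeric chicken ERa-Gal4; 24 h compound exposure. Reporter mRNA measured by RT-PCR with 6-FAM labelling, HpaI digestion and capillary electrophoresis; gain-of-signal fitted versus DMSO.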

The nature of test [5]: ATG_M_19_XSP1: Attagene TRANS-FACTORIAL Multi-Species (XSP1) HepG2 Assay for M19 Transcription Factor (Internal Marker) (AID 2283798). The procedure, abridged: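 HepG2 cells transiently transfected with multiplexed GAL4-UAS reporter units, dosed 24 h with 3 nM 6-alpha-fluorotestosterone present for partial AR stimulation. Reporter mRNA measured by RT-PCR with capillary electrophoresis; gain-of-signal fitted relative to DMSO.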

The nature of test [6]: ATG_M_32_XSP1: Attagene TRANS-FACTORIAL Multi-Species (XSP1) HepG2 Assay for M32 Transcription Factor (Internal Marker) (AID 2283799). Summed up:
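HepG2 cells transiently transfected with multi-species TRANS reporter units, dosed 24 h with 3 nM 6-alpha-fluorotestosterone present. Internal-marker reporter mRNA quantified by RT-PCR and capillary electrophoresis; positive-direction fit versus DMSO.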

Test [7] concerns the target Peroxisome proliferator-activated receptor gamma (Homo sapiens) (UniProt P37231). Nature of the test: ATG_hPPARg_XSP1: Attagene TRANS-FACTORIAL Multi-Species (XSP1) HepG2 Assay for human Peroxisome Proliferator-activated Receptor gamma (PPARg) (AID 2283800). The procedure, abridged: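 HepG2 cells transiently transfected with GAL4-UAS reporter units carrying chimeric NR-Gal4 proteins; 3 nM 6-alpha-fluorotestosterone present. After 24 h dosing, reporter mRNA quantified by RT-PCR and capillary electrophoresis; gain of signal relative to DMSO.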

For test [8], the system named is zebrafish Peroxisome Proliferator-activated Receptor gamma (PPARg), gene 557037. Nature of the test: ATG_zfPPARg_XSP1: Attagene TRANS-FACTORIAL Multi-Species (XSP1) HepG2 Assay for zebrafish Peroxisome Proliferator-activated Receptor gamma (PPARg) (AID 2283801). The procedure, abridged:
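HepG2 cells transiently transfected with GAL4-UAS reporter units including a zebrafish PPARg–GAL4 chimera, dosed 24 h with 3 nM 6-alpha-fluorotestosterone present. Reporter mRNA quantified by RT-PCR, FAM labelling, HpaI digestion and capillary electrophoresis; induction versus DMSO.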

In test [9] the target is mouse Peroxisome Proliferator-activated Receptor gamma (PPARg), Pparg (gene 19016) (UniProt P37238). Nature of the test: ATG_mPPARg_XSP1: Attagene TRANS-FACTORIAL Multi-Species (XSP1) HepG2 Assay for mouse Peroxisome Proliferator-activated Receptor gamma (PPARg) (AID 2283802). Summed up: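 HepG2 cells transiently transfected with GAL4-UAS reporter units driven by mouse PPARg–GAL4 chimera; 3 nM 6-alpha-fluorotestosterone present. After 24 h dosing, reporter mRNA quantified by RT-PCR, fluorescent labelling and capillary electrophoresis; gain of signal versus DMSO.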

Test [10] has as its target Nuclear receptor subfamily 1 group I member 2 (Mus musculus) (UniProt O54915). Nature of the test: ATG_mPXR_XSP1: Attagene TRANS-FACTORIAL Multi-Species (XSP1) HepG2 Assay for mouse Pregnane X Receptor (PXR) (AID 2283803). The procedure, abridged: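 Transiently transfected HepG2 cells expressing a receptor-Gal4 chimera drive a GAL4-UAS reporter; 3 nM 6-alpha-fluorotestosterone included. Reporter mRNA read 24 h post-dose by RT-PCR and capillary electrophoresis; gain of signal relative to DMSO.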

Test [11] deals with human Thyroid hormone Receptor alpha (TRa), THRA (gene 7067) (UniProt P10827). Description: ATG_hTRa_XSP1: Attagene TRANS-FACTORIAL Multi-Species (XSP1) HepG2 Assay for human Thyroid hormone Receptor alpha (TRa) (AID 2283805). Summed up:
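HepG2 cells transiently transfected with GAL4-UAS reporter units expressing chimeric NR-Gal4 proteins, dosed 24 hours with 3 nM 6-alpha-fluorotestosterone present. Reporter mRNA measured by RT-PCR and capillary electrophoresis; gain of signal fitted versus DMSO.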

Test [12] relates to turtle Thyroid Hormone Receptor, alpha (TRa), gene 101949057. Nature of the test: ATG_trTRa_XSP1: Attagene TRANS-FACTORIAL Multi-Species (XSP1) HepG2 Assay for turtle Thyroid Hormone Receptor, alpha (TRa) (AID 2283806). The procedure, abridged:
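HepG2 cells transiently transfected with GAL4-UAS reporter units and chimeric receptor-Gal4 constructs, with 3 nM 6-alpha-fluorotestosterone present. Reporter mRNA was quantified 24 h after dosing by RT-PCR, 6-FAM labelling and capillary electrophoresis; gain of signal versus DMSO.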

For test [13], the target named is zebrafish Thyroid Hormone Receptor alpha (TRa), thraa (gene 30670) (UniProt Q98867). Nature of the test: ATG_zfTRa_XSP1: Attagene TRANS-FACTORIAL Multi-Species (XSP1) HepG2 Assay for zebrafish Thyroid Hormone Receptor alpha (TRa) (AID 2283807). Summed up: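 HepG2 cells transiently transfected with GAL4-UAS reporter units including a zebrafish TRa–Gal4 chimera, dosed 24 h with 3 nM 6-alpha-fluorotestosterone present. Reporter mRNA quantified by RT-PCR and capillary electrophoresis; gain versus DMSO.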
Chain of zebrafish Thyroid Hormone Receptor alpha (TRa), thraa (gene 30670) (Q98867 whole entry, looked up, the tested form may be a part): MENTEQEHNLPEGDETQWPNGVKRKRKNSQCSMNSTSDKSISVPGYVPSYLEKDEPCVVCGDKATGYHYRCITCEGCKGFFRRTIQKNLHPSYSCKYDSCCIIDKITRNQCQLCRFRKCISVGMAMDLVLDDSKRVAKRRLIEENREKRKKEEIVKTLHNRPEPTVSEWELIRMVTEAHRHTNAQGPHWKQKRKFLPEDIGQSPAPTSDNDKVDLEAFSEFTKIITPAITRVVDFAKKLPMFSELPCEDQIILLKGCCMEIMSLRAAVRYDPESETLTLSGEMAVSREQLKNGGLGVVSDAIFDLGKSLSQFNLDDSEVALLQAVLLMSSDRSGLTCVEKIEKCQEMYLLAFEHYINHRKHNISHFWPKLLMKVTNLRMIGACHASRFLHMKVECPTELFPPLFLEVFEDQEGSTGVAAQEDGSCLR

The target in test [14] is human Thyroid hormone Receptor beta (TRb), THRB (gene 7068) (UniProt P10828). Nature of the test: ATG_hTRb_XSP1: Attagene TRANS-FACTORIAL Multi-Species (XSP1) HepG2 Assay for human Thyroid hormone Receptor beta (TRb) (AID 2283808). The procedure, abridged:
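HepG2 cells transiently transfected with reporter units driving GAL4-UAS reporters for chimeric NR-Gal4 proteins; 24 h chemical exposure with 3 nM 6-alpha-fluorotestosterone present. Reporter mRNA quantified by RT-PCR and capillary electrophoresis, gain of signal versus DMSO.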

The target in test [15] is zebrafish Thyroid Hormone Receptor beta (TRb), thrb (gene 30607) (UniProt Q9PVE4). Nature of the test: ATG_zfTRb_XSP1: Attagene TRANS-FACTORIAL Multi-Species (XSP1) HepG2 Assay for zebrafish Thyroid Hormone Receptor beta (TRb) (AID 2283809). The procedure, abridged: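 HepG2 cells transiently transfected with multiplexed GAL4-UAS reporter units expressing chimeric zebrafish TRb–Gal4. Dosed 24 h with 3 nM 6-alpha-fluorotestosterone present; reporter mRNA measured by RT-PCR, HpaI digestion and capillary electrophoresis; gain of signal versus DMSO.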
Chain of zebrafish Thyroid Hormone Receptor beta (TRb), thrb (gene 30607) (Q9PVE4 whole entry, looked up, the tested form may be a part): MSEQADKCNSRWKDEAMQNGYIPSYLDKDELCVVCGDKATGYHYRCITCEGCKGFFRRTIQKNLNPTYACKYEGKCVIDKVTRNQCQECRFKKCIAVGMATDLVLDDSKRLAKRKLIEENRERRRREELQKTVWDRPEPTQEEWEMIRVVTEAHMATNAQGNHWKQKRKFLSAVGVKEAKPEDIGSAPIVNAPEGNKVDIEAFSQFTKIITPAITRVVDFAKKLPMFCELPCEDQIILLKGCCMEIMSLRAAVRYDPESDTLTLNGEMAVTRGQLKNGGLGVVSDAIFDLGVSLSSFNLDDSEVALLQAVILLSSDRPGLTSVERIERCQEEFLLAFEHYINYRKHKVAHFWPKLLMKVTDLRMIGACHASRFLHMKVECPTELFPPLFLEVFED

Test [16] is described as follows: ATG_XTT_Cytotoxicity_XSP1: Cytotoxicity Assessment in the Attagene TRANS-FACTORIAL Multi-Species (XSP1) HepG2 Assay (AID 2283810). Summed up:
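XTT viability readout taken at 24 hours post-dosing in HepG2 liver cells co-treated with 3 nM 6-alpha-fluorotestosterone. Signal loss relative to DMSO controls reflects cytotoxicity.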

Test [17] concerns the target GAL4 Transcription Factor (Internal Marker), GAL4 (gene 855828) (UniProt P04386). Description: ATG_GAL4_XSP2: Attagene TRANS-FACTORIAL Multi-Species (XSP2) HepG2 Assay for GAL4 Transcription Factor (Internal Marker) (AID 2283814).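 Also: GAL4 reporter mRNA background control in MRTU transfected cells not a receptor target.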 The procedure, abridged: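 HepG2 cells transiently transfected with GAL4-UAS reporter units, stimulated with 3 nM 6-alpha-fluorotestosterone plus 1.5 nM norgestrel, dosed 24 h. Reporter mRNA by RT-PCR/capillary electrophoresis; gain-of-signal fit versus DMSO, background control.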

Test [18] can be described thus: ATG_M_61_XSP1: Attagene TRANS-FACTORIAL Multi-Species (XSP1) HepG2 Assay for M61 Transcription Factor (Internal Marker) (AID 2283797). The procedure, abridged:
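HepG2 cells transiently transfected with multiplexed GAL4-driven reporter units, dosed 24 h with 3 nM 6-alpha-fluorotestosterone present. Reporter mRNA quantified by RT-PCR, 6-FAM labelling, HpaI digestion and capillary electrophoresis; internal-marker background control, gain of signal versus DMSO.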

The target in test [19] is frog Thyroid hormone Receptor alpha (TRa), thra-a (gene 397942) (UniProt P15204). Nature of the test: ATG_frTRa_XSP1: Attagene TRANS-FACTORIAL Multi-Species (XSP1) HepG2 Assay for frog Thyroid hormone Receptor alpha (TRa) (AID 2283804). Summed up: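 HepG2 cells transiently transfected with frog TRa-GAL4 chimeric reporter units, dosed 24 hr with 3 nM 6-alpha-fluorotestosterone present; reporter mRNA quantified by RT-PCR, fluorescent labelling and capillary electrophoresis, gain of signal versus DMSO.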
Chain of frog Thyroid hormone Receptor alpha (TRa), thra-a (gene 397942) (P15204 whole entry, looked up, the tested form may be a part): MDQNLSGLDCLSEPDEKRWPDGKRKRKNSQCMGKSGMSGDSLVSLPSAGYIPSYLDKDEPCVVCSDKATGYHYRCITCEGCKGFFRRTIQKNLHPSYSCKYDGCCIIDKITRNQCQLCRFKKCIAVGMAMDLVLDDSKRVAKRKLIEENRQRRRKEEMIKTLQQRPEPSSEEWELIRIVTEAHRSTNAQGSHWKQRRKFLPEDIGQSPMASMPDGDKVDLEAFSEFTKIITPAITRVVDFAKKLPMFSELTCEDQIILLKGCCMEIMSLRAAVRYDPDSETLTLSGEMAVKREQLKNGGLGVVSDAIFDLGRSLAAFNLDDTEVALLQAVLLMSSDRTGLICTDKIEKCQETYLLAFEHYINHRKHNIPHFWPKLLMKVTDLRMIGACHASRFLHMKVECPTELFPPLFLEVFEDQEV

In test [20] the test system is turtle Androgen Receptor (AR), gene 101947425. Nature of the test: ATG_trAR_XSP2: Attagene TRANS-FACTORIAL Multi-Species (XSP2) HepG2 Assay for turtle Androgen Receptor (AR) (AID 2283815).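 As to AC50: potency for gain of reporter signal meaning activation above DMSO baseline.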 The procedure, abridged: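 HepG2 cells transiently transfected with GAL4-UAS reporter units for chimeric NR-Gal4 receptors; 24 h dosing in presence of 3 nM 6-alpha-fluorotestosterone and 1.5 nM norgestrel. Reporter mRNA by RT-PCR and capillary electrophoresis, gain of signal versus DMSO.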

“And” between values parts separate entries of the source, which are not always exact repeats. Equal values may be shown once. Records with an inconclusive call do not appear. Where a structure was tested more than once in an assay, its records may differ in their call. The source made the active and inactive calls. The calls were made as follows: active = hit-call score of the fitted dose curve at least 0.9, where 1 is the maximum; inconclusive = response in the unintended direction; inactive = score below 0.9.

Chain of zebrafish Estrogen Receptor (ER1), esr1 (gene 259252) (P57717 whole entry, looked up, the tested form may be a part): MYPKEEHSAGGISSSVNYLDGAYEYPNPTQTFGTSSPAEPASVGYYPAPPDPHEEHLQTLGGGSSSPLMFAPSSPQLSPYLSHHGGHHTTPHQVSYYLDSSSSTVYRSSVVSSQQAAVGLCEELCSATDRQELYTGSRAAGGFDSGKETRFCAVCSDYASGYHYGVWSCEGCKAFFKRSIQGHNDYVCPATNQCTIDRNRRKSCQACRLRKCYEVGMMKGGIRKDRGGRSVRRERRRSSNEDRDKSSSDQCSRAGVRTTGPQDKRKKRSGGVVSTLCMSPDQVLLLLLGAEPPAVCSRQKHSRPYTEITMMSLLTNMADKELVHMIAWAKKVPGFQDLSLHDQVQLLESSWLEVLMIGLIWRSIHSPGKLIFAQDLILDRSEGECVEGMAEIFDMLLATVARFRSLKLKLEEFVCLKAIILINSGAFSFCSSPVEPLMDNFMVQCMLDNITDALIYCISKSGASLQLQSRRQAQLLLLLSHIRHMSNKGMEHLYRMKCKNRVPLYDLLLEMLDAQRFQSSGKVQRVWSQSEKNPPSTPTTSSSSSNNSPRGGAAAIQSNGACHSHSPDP
Chain of chicken Estrogen Receptor (ERa), ESR1 (gene 396099) (P06212 whole entry, looked up, the tested form may be a part): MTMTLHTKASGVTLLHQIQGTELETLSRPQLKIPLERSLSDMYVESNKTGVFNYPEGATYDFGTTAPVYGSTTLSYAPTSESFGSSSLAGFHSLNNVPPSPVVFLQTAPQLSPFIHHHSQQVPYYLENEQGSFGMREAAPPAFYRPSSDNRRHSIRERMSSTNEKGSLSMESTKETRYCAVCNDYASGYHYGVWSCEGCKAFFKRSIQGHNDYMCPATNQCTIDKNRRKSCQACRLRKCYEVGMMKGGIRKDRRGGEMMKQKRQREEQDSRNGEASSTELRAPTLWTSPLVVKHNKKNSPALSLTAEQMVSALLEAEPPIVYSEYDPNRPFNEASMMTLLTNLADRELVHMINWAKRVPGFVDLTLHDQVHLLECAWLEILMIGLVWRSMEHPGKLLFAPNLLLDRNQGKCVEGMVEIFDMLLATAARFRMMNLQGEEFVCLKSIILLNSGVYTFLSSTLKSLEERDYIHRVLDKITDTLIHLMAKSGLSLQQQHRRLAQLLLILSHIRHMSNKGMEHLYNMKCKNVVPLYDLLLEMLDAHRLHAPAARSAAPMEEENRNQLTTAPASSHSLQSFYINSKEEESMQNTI
Chain of human Thyroid hormone Receptor beta (TRb), THRB (gene 7068) (P10828 whole entry, looked up, the tested form may be a part): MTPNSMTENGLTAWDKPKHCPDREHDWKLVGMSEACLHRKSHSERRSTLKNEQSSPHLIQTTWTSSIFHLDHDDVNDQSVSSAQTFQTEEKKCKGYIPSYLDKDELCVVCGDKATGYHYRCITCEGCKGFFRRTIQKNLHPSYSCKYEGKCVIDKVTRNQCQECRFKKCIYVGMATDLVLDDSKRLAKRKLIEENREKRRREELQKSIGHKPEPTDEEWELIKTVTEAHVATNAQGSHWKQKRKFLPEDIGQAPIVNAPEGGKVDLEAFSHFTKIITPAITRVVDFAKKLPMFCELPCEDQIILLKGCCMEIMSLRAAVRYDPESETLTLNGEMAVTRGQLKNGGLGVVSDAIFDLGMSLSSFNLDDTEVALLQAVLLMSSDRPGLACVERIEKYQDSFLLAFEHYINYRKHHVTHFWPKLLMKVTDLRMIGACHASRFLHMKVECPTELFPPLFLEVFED
Chain of Estrogen receptor beta (Homo sapiens) (Q92731 whole entry, looked up, the tested form may be a part): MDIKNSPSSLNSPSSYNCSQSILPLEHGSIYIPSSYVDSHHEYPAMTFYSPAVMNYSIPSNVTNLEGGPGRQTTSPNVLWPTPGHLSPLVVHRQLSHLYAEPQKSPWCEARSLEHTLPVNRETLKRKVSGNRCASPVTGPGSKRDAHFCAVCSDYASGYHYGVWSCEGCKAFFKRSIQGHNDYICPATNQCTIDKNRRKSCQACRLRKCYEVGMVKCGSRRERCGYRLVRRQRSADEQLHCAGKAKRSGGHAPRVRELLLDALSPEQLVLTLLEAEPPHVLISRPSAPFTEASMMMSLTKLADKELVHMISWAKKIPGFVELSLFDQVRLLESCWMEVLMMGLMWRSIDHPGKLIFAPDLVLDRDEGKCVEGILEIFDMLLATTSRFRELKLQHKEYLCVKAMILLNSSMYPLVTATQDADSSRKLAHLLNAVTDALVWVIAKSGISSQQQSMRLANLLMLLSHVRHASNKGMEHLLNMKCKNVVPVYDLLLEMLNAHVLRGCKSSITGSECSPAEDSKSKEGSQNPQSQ
Chain of human Thyroid hormone Receptor alpha (TRa), THRA (gene 7067) (P10827 whole entry, looked up, the tested form may be a part): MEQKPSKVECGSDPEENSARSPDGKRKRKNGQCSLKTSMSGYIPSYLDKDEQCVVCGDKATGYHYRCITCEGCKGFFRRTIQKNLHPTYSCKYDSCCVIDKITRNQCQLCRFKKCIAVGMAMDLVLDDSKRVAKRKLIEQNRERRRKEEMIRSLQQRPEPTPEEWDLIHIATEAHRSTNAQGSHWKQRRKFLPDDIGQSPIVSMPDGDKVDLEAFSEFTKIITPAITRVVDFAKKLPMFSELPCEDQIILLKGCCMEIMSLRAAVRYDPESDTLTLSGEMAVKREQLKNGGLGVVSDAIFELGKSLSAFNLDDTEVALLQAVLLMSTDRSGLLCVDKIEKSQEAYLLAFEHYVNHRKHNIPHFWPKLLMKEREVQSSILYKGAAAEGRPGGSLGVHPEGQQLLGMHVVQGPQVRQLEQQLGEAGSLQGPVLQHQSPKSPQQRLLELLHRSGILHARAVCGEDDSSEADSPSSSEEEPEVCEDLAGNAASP
Chain of Peroxisome proliferator-activated receptor gamma (Homo sapiens) (P37231 whole entry, looked up, the tested form may be a part): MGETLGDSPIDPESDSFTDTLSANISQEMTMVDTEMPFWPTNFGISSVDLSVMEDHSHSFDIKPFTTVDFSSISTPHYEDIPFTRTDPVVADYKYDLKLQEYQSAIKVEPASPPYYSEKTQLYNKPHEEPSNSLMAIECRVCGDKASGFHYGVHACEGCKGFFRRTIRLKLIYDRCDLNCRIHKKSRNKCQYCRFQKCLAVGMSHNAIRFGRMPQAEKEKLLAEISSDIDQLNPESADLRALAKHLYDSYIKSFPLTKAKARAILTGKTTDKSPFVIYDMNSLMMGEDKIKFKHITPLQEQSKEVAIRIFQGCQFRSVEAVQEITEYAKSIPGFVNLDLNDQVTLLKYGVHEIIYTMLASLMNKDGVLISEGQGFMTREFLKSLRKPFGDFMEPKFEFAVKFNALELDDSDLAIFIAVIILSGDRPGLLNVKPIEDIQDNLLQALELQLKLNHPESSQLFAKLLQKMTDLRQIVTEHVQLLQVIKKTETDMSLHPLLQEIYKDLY
Chain of Nuclear receptor subfamily 1 group I member 2 (Mus musculus) (O54915 whole entry, looked up, the tested form may be a part): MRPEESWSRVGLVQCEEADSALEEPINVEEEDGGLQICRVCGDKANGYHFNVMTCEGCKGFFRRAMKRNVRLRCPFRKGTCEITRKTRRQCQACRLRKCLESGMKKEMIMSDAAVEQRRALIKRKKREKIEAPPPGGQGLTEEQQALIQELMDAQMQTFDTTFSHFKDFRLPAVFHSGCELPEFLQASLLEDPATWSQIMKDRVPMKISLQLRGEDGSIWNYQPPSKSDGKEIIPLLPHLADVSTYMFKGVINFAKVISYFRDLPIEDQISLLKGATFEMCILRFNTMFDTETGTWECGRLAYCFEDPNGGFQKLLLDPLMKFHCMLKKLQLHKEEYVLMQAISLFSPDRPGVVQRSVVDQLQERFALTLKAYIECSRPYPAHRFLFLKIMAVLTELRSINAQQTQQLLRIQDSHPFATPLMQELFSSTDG

The AC50 is the concentration giving half of the maximal activity seen. In the case of `CCOC(=O)C(O)(c1ccc(Cl)cc1)c1ccc(Cl)cc1`, the call in [1], in test [2], in test [3] and in test [4] was inactive. Also, in [4], the concentration at half-maximal activity (AC50) was 8.82 µM (active).

As to `CC(C)(c1ccccc1)c1ccc(O)cc1`, the result in test [5], in test [6], in test [7], in test [8], in [9] and in test [10] was inactive. Moreover, the outcome in test [11], in test [12], in test [13], in test [14], in test [15] and in test [16] was inactive. The result in test [1] was inactive. Also, the values for the concentration at half-maximal activity (AC50) in [2], in test [3] and in test [4] were 0.531 µM (active), 6.4 µM (active) and 1.15 µM (active), respectively.

As to `Clc1ccc(C(c2ccccc2Cl)C(Cl)(Cl)Cl)cc1` (stereo unspecified), the outcome in [5], in test [6], in test [7], in test [11], in [12] and in test [13] was inactive. In addition, the compound was classed as inactive in test [14], in test [15], in test [16], in test [1], in [2] and in [3]. Further, the AC50 in [10] is 2.03 µM (active); in [4], 0.656 µM (active).

Regarding `Cc1cc(-c2ccc(N)c(C)c2)ccc1N`, the compound was called inactive in [17]. The AC50 in test [3] is 65.7 µM (active) and 100 µM (active) and 81.1 µM (active); in test [4], 7.48 µM (active) and 27.1 µM (active) and 17.7 µM (active).

On to `C[C@]12CCC(=O)C=C1CC[C@@H]1[C@@H]2CC[C@]2(C)C(=O)CC[C@@H]12`, for which the compound was called inactive in test [18], in test [6], in [7], in [8], in [19] and in test [11]. Moreover, the outcome in test [12], in test [13], in test [14], in test [15], in [16] and in [1] was inactive. Besides, the compound was classed as inactive in [2], in test [20] and in [3]. For the same compound, the AC50 in test [10] is 2.3 µM (active); in test [2], 0.0192 µM (active); in [20], 2.08 µM (active); in test [3], 3.13 µM (active); in test [4], 9.2 nM (active) and 10.8 nM (active).

Consider `c1cc2ccc3cccc4ccc(c1)c2c34`, for which the compound was classed as inactive in [17] and in test [3]. For the same compound, the concentration at half-maximal activity (AC50) in test [4] was 13.9 µM (active) and 25.4 µM (active).
